DUSP3 inh = VHR1 phosphatase inhibitors, primary screen, biochemical, colorimetric, HTS; AID 1992, 2009; inhibition, % at 20 µM; recombinant VHR phosphatase, colorimetric substrate read-out; 50,000 compounds, 0.7% hits; in the data active means inhibition above about 60%
Target sequence (P51452 whole entry, looked up): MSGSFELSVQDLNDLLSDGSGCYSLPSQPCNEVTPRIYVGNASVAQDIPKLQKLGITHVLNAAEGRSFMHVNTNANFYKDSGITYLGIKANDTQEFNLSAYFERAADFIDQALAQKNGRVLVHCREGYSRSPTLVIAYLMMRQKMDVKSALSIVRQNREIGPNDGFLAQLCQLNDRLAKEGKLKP
* marks the source's active call; other numbers are inactive results. This is one part of a sample in which hits are shown more often than they occur.

SMILES	DUSP3 inh
Brc1ccc2[nH]c3c(c2c1)CCCC3n1cccc1 (stereo not given)	18
CCCC(=O)c1c(Nc2ccccc2)cc(C)oc1=O	-4
O=C(Nc1ccc(Br)cn1)c1cc2ccccc2o1	-22
Oc1ccc(Br)cc1/C=N/Nc1cc(N2CCOCC2)nc(N2CCOCC2)n1	-7
Cc1ccc(Cl)cc1NC(=O)C1CCCC1	-10
Cc1ccc(N2NC(=O)/C(=C\c3ccco3)C2=O)cc1C	-13
CCOC(=O)C1=C(C)NC(SC)=NC1c1ccc(OC)cc1 (stereo not given)	1
Clc1cc2c(cc1CSc1nc3ncccc3[nH]1)OCO2	12
CCCOC(=O)c1ccc(NC(=O)c2cc(Cl)c(OC)c(Cl)c2)cc1	-11
Cc1ccc(CNC(=O)C(=O)Nc2cccc(C(F)(F)F)c2)cc1	7
O=C(Nc1ccc2nn(-c3ccc(F)cc3)nc2c1)c1ccc(-c2ccc([N+](=O)[O-])cc2)o1	13
O=C(CCC(=O)Nc1ccc(I)cc1)N/N=C/C=C/c1ccccc1	-16
CCOc1c(/C=C(\C#N)C(N)=O)c2ccccc2n1-c1c(Cl)cccc1Cl	-5
O=C(Nc1ccccc1)N1CCN(Cc2ccc3c(c2)OCO3)CC1	101*
CCOC(=O)c1c(N)sc2c1CCC(c1ccccc1)C2 (stereo not given)	94*
Cc1ccc(/C=C(\C#N)c2nc(-c3cccc(Br)c3)cs2)o1	88*
COC(=O)c1c(-c2cccc(C)c2)csc1N	94*
CCCCC(=O)Nc1ccc(C(=O)OCCC)cc1	107*
O=C1C(=Cc2ccc(Oc3ccc([N+](=O)[O-])cn3)cc2)C(=O)c2ccccc21	-12
Cc1ccc(/C=N/N=C2\NC(=O)C(C)S2)cc1 (stereo not given)	-1
O=C1C2C3C=CC(C2C(=O)N1C1CCCCC1)C1C(=O)N(C2CCCCC2)C(=O)C31 (stereo not given)	106*
O=C1NN(c2ccccc2)C(=O)/C1=C/c1ccc(-c2ccc(F)cc2)o1	-15
CCCOC(=O)c1ccc(NC(=O)CCC)cc1	111*
Cc1cccc(N2C(=O)NC(=O)/C(=C/c3ccc(-c4ccc([N+](=O)[O-])cc4C)o3)C2=O)c1	39
Cc1cc(NC(=O)c2ccccc2I)ccc1NC(=O)c1ccccc1	-45
SMILES	DUSP3 inh
COc1ccccc1C=C1C(=O)NC(=S)N(c2ccccc2F)C1=O	9
COc1ccc(C2CC(=O)C3=C(C2)Nc2ccccc2NC3c2coc3c(Cl)cc(Cl)cc3c2=O)cc1 (stereo not given)	105*
C/C(=C/C(=O)Nc1c(C)n(C)n(-c2ccccc2)c1=O)C(=O)O	-60
COc1ccccc1OCCOc1cccc(/C=N/n2cnnc2)c1	-8
Cc1ccc(S(=O)(=O)Nc2ccccc2C(F)(F)F)cc1	-4
C=C1c2cc(OC)ccc2NC(=O)N1c1ccccc1	16
O=C(Cc1ccccc1)Nc1ccc(Cl)c(-c2nc3cc(Cl)ccc3o2)c1	33
O=[N+]([O-])c1ccc(Cl)cc1NCc1ccccc1	5
Cc1ccc(S(=O)(=O)N/N=C/C=C/c2ccc(N(C)C)cc2)cc1[N+](=O)[O-]	-8
COc1ccc(-c2csc(N)c2C(=O)OC(C)C)cc1OC	-15
C/C(=N\N1CCN(Cc2cccc3ccccc23)CC1)c1ccncc1	-18
CC1(C)CC(=O)C2=C(C1)Nc1ccccc1NC2c1coc2ccccc2c1=O (stereo not given)	3
O=C(Nc1ccc(Cl)c(Cl)c1)Nc1cccc(Cl)c1Cl	3
Cc1cc(OCC(=O)NCc2ccncc2)ccc1Br	2
O=C1NC(=S)N(c2ccc(Br)cc2)C(=O)/C1=C/c1ccc(-c2ccccc2C(=O)O)o1	18
COc1cc(/C=C2/SC(=S)N(CC(=O)O)C2=O)ccc1OC(=O)c1cccc(C)c1	20
O=C(Nc1cccc(Br)c1)C1C2CCC3C(CCC21)C3(Cl)Cl (stereo not given)	-2
Cc1ccc(N2NC(=O)/C(=C/c3cc([N+](=O)[O-])ccc3Cl)C2=O)cc1C	64*
Cc1cc(/C=N\Nc2ccc([N+](=O)[O-])cn2)c(C)n1-c1ccc(O)cc1	85*
CC(=O)Nc1nc(O)c(/C=C2/C(C)=Nc3ccccc32)s1	37
COCCOC(=O)C1=C(C)NC(=O)CC1c1c(F)cccc1Cl (stereo not given)	-11
Cc1ccc(-c2cc(C(F)(F)F)n3ncc(C(=O)N4CCN(c5ccc(F)cc5)CC4)c3n2)cc1	-20
CC1(C)CC(=O)C(C2(O)C(=O)Nc3ccc(Br)cc32)CO1 (stereo not given)	-11
CCOc1cccc(N2C(=O)CC(SCC(=O)Nc3ccc4ccccc4c3)C2=O)c1 (stereo not given)	-12
CCCOC(=O)c1ccc(NC(=O)COc2ccc(OC)cc2)cc1	-14
SMILES	DUSP3 inh
C/C(=N\NS(C)(=O)=O)c1ccc(O)cc1O	-26
COc1ccc(/C=N/N=c2\sc3ccccc3n2C)c(OC)c1	98*
O=C(O)c1cccc2c1NC(c1cccc3ccccc13)C1CC=CC21 (stereo not given)	23
O=c1nc(/C=C/c2ccc(Cl)cc2)cc(C(F)(F)F)[nH]1	-10
O=c1[nH]c(/C=C/c2ccccc2)c([N+](=O)[O-])c(=O)[nH]1	0
CCCOc1ccc(C(=O)Nc2cccc(C(=O)Nc3nccs3)c2)cc1	-4
CCC1=NN(C(=O)c2cccnc2)C(O)(c2ccncc2)C1 (stereo not given)	1
CC1=CC(=NS(=O)(=O)c2ccc(C)cc2)C=C(C)C1=O	25
COc1ccc(Oc2ccc(Oc3ccc(OC)cc3)cc2)cc1	-9
CCc1ccc(-n2c(C)cc(/C=C3/NC(=S)NC3=O)c2C)cc1	-16
S=C(NCCN1CCOCC1)Nc1ccccc1	99*
Fc1cccc(CN2CCN(Cc3ccncc3)CC2)c1	2
COc1ccc2noc3c2c1C(=O)c1ccccc1-3	-9
COC(=O)c1ccc2c(c1)C1C=CCC1C(c1ccc(Br)cc1)N2 (stereo not given)	35
Cn1c(=O)c2c(nc(Sc3nc4ccccc4n3Cc3ccccc3)n2C)n(C)c1=O	-13
Cc1ccc(N=C2NC(=O)/C(=C/c3ccc(F)cc3)S2)cc1Cl	-1
Cc1cc(C)c(NC(=O)C2C3CCC4C(CCC32)C4(Cl)Cl)c(C)c1 (stereo not given)	103*
O=C1NN(c2ccc(F)cc2)C(=O)/C1=C\c1ccc(-c2cccc(C(=O)O)c2)o1	-10
O=C(O)c1cc(-c2cn[nH]c2-c2ccccc2)nc2ccc3ccccc3c12	110*
CCOC(=O)c1c(C)sc(Sc2ccc(Cl)cc2[N+](=O)[O-])c1OC(C)=O	-9
C=CCOc1cccc(/C=N/NC(=O)C(=O)Nc2ccc(OC)cc2OC)c1	-18
CCOC(=O)C1=NNC2C(=O)N(c3cc(OC)ccc3OC)C(=O)C12 (stereo not given)	-3
CCOC(=O)c1c(NC(=O)c2ccc(OC)c(OC)c2)sc(C(=O)N(CC)CC)c1C	-6
CCN(CC)C(=O)c1sc(NC(=O)c2cc(OC)cc(OC)c2)c(C(=O)OC)c1C	95*
